According to PubChem BioAssay (NCATS):
Results filed as inconclusive are left out. Entries that show only a call come without a potency. The source made the active and inactive calls. Calls come from the whole dose curve; as a rule, active = well fitted inhibition curve with a large enough effect; inconclusive = small, poorly fitted or top-dose-only effect; inactive = flat fitted curve, though single readings scatter.

These molecules were tested against Calcium and integrin-binding protein 1 (Homo sapiens) (UniProt Q99828) (assay: Primary qHTS for Identification of Calcium Integrin Binding Protein 1 (CIB1) Competitor (AID 1508620;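 note: GST tagged CIB1 binding a fluorescein labelled alphaIIb integrin peptide tracer; top concentration of the series differs between compounds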)). Settings: CIB1-GST / FITC-alphaIIb peptide fluorescence polarization; series mostly up to 114 µM.
Outline: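 CIB1-GST (1 uM final) and compound incubated 15 min at room temperature before adding FITC-alphaIIb peptide tracer (100 nM final). Competition for binding read by fluorescence polarization (ex 480, em 540) after another 15 min at room temperature.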

Sequence of Calcium and integrin-binding protein 1 (Homo sapiens) (Q99828 whole entry, looked up): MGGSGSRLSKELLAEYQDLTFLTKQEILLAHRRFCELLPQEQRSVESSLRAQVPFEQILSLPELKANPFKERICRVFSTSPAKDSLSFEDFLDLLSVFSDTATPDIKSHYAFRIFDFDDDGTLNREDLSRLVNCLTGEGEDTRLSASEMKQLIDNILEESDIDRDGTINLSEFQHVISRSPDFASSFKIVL

How did the Potency turn out when CC(C)(C)OC(=O)N1CCN(c2ccc(NCc3ncc(-c4ccc(C#N)cc4)s3)cc2)CC1 was run?
The Potency was “inactive”.

For COc1ccccc1C1=Nn2c(nnc2-c2ccccc2OC)SC1, which Potency is on record?
The Potency was “inactive”.

Which Potency does the source give for CCC(=O)NC(c1cc(Cl)c2cccnc2c1O)C1CC1 (stereo not given) here?
Its Potency is “inactive”.

How did the Potency turn out when O=C(OCC#CCSc1nnc(-c2ccc3ccccc3c2)o1)c1cccc(F)c1 was run?
Its Potency is “inactive”.

For Cc1nnc(-c2cnn(C)c2N)o1, which Potency is on record?
The Potency was “inactive”.

Which Potency does the source give for Nc1ccccc1S(=O)(=O)Nc1cccc2cccnc12 here?
Its Potency is “inactive”.

Which Potency does the source give for Cc1ccc(-c2ccnc(N3CCC(C(N)=O)CC3)n2)cc1 here?
Its Potency is “inactive”.

With N#CN1CCC(NS(=O)(=O)c2ccc(C(F)(F)F)cc2)C1 (stereo not given) as the molecule, how does the Potency read?
The Potency was “inactive”.

Which Potency does the source give for NC(=O)C1CCN(c2ncc(Br)cn2)CC1 here?
Its Potency is “inactive”.

With O=C(Nc1nnc(-c2ccco2)o1)c1ccncc1 as the molecule, how does the Potency read?
The Potency was “inactive”.

COc1ccc(OC)c(-c2nnc3n2N=C(c2ccccc2OC)CS3)c1 was tested. Which Potency did it give?
Its Potency is “inactive”.

With CC(C)CN1CCN(C(=O)COC(=O)c2ccc(S(C)(=O)=O)c([N+](=O)[O-])c2)CC1 as the molecule, how does the Potency read?
Its Potency is “inactive”.

With Cc1nnc(-c2cnn(C)c2N)n1Cc1cncn1C as the molecule, how does the Potency read?
Its Potency is “inactive”.

COc1ccc(C(=O)Oc2ccc(-c3nc4ccccc4[nH]3)cc2)cc1OC was tested. Which Potency did it give?
Its Potency is “inactive”.

How did the Potency turn out when O=C(Nc1ccc(Cl)c(Cl)c1)Nc1nnc(C2CCCCC2)s1 was run?
Its Potency is “inactive”.

Which Potency does the source give for FC(F)(F)c1ccccc1-c1nccc(NCc2ccc(-c3cccnc3)cc2)n1 here?
Its Potency is “inactive”.

Which Potency does the source give for O=C1CCc2cc(S(=O)(=O)Nc3cccc(-c4ccccc4)c3)ccc2N1 here?
The Potency was “inactive”.

How did the Potency turn out when COc1ccc(C2Nc3ccccc3C(=O)N2Cc2ccco2)cc1COc1cccc(NC(C)=O)c1 (stereo not given) was run?
Its Potency is “inactive”.

CC(Nc1nc(-c2ccccc2C(F)(F)F)nc2ccccc12)c1ccc(-c2ccccc2)cc1 (stereo not given) was tested. Which Potency did it give?
The Potency was “inactive”.

With Cc1cc2c(s1)c1cnn(Cc3c(F)ccc(F)c3F)c(=O)c1n2C as the molecule, how does the Potency read?
The Potency was “inactive”.

For Cc1ccc(NC(=O)Nc2nnc(-c3ccncc3)s2)cc1C, which Potency is on record?
The Potency was “inactive”.

With Clc1ccc(CSc2nc3ncc(Br)cc3[nH]2)cc1Cl as the molecule, how does the Potency read?
The Potency was “inactive”.

Which Potency does the source give for COc1ccc(NC(=O)C(OC(=O)CNC(=O)c2ccccc2)c2ccccc2)c(C)c1 (stereo not given) here?
The Potency was “inactive”.

For COc1cccc(CNc2ccc(S(=O)(=O)Nc3cccc4ccncc34)cc2)c1O, which Potency is on record?
Its Potency is “inactive”.

With CCCCN(C)C(=O)Cn1nc(-c2cncnc2)ccc1=O as the molecule, how does the Potency read?
Its Potency is “inactive”.

How did the Potency turn out when O=c1cc(CN2CCCN(c3ccc(C(F)(F)F)cn3)CC2)nc2ccccn12 was run?
Its Potency is “inactive”.

CSc1ccccc1-c1ncc(C)c(NCc2ccc(-c3cccnc3)cc2)n1 was tested. Which Potency did it give?
The Potency was “inactive”.

Which Potency does the source give for O=C(Cc1ccc(Cl)c(Cl)c1)Nc1ccc(S(=O)(=O)Nc2cncnc2)cc1 here?
The Potency was “inactive”.

Which Potency does the source give for Cc1cc2c(s1)c1cnn(Cc3c(Cl)cccc3Cl)c(=O)c1n2C here?
Its Potency is “inactive”.

N#Cc1ccc(NS(=O)(=O)c2ccc3c(c2)CCC(=O)N3)cc1 was tested. Which Potency did it give?
The Potency was “inactive”.

How did the Potency turn out when Cc1cc(C)n2ncc(C(=O)Nc3ccc(C#N)cc3)c2n1 was run?
Its Potency is “inactive”.

For Cc1cc2c(s1)c1cnn(Cc3ccc(F)cc3F)c(=O)c1n2C, which Potency is on record?
The Potency was “inactive”.

For O=C(Nc1nnc(-c2ccncc2)s1)Oc1ccc2ccccc2c1, which Potency is on record?
Its Potency is “inactive”.

For CN(Cc1cccs1)c1ncnc2ccc(-c3ccc4cn(C)nc4c3)cc12, which Potency is on record?
Its Potency is “inactive”.

How did the Potency turn out when Cc1cc2c(s1)c1cnn(Cc3cc(F)ccc3F)c(=O)c1n2C was run?
Its Potency is “inactive”.

With O=C(O)c1ccc2c(c1)C(=O)N([C@H](Cc1ccc(-c3ccccc3)cc1)C(=O)O)C2=O as the molecule, how does the Potency read?
The Potency was “inactive”.

Cc1cc(C)nc(NC(=S)N2CC3CN(c4ccc(Cl)cc4C(F)(F)F)CC3C2)c1 (stereo not given) was tested. Which Potency did it give?
The Potency was “inactive”.

CCOC(=O)c1ccc(-c2ccc3ncnc(N(C)Cc4sccc4C)c3c2)o1 was tested. Which Potency did it give?
The Potency was “inactive”.

With O=C(Cn1cc(CN(Cc2ccccc2)Cc2ccccc2)nn1)Nc1cc(C(F)(F)F)ccc1Cl as the molecule, how does the Potency read?
The Potency was “inactive”.

For FC(F)(F)c1cccc(-c2nc(NCc3ccc(-c4cccnc4)cc3)c3ccccc3n2)c1, which Potency is on record?
Its Potency is “inactive”.
